The record followed here is PubChem BioAssay AID1259343 (VanderVen Lab, College of Veterinary Medicine, Cornell …, 2017).

In all, about 6,200 compounds went through this assay and about 2,900 (47%) were called active. So high a share suggests a set chosen from earlier hits. Some of the results follow. Unmarked numbers belong to inactive results. Cut-off read from the data, not from the text of the source: active = inhibition above about 50%; inactive = the rest.

The experiment in a line: Mycobacterium tuberculosis growth inhibition, primary screen (AID 1259343). Particulars: inhibition: at 10 µM, stronger effect = higher value; outcome: 10 uM.
For the molecule `O=S(=O)(Nc1c(F)cccc1F)c1cccc(Br)c1`, the inhibition (commonly the change of the read-out against control, counted positive when it falls) is 4.09%.
The result for `CC(C)c1ccc(-n2nnnc2SC(C)c2nnc(-c3ccc([N+](=O)[O-])cc3)o2)cc1` (centres undefined) reads 18.5%; that for `Cc1cc(=O)[nH]c(-n2nc(C3CC3)cc2NC(=O)c2ccccc2Cl)n1`, 101% (active); that for `C=CCn1c(=S)[nH]c2sc3c(c2c1=O)CCC(C)C3` (centres undefined), 8.34%.
The result for `CCc1ccc(N2C(=O)C3N=NN(Cc4cccc(C)c4)C3C2=O)cc1` (centres undefined) reads 67.8% (active); that for `Cc1ccccc1N1CCN(Cc2cc(C#CCO)cs2)C(C)C1` (centres undefined), -56.2%; that for `O=C(CN1CCN(C(=O)C2CCCO2)CC1)Nc1ccc(-c2ccccc2)cc1` (centres undefined), 4.56%.
On to `Cc1ccc2nc(-c3ccc(NS(C)(=O)=O)cc3)sc2c1`, for which the inhibition was 29.5%.
For `O=C(Nc1ccc(Br)cc1)c1cc(Br)cc(Br)c1O`, the inhibition was 101% (active).
Turning to `COc1cc(NC(=O)c2ccc3c(c2)NC(=O)C(C)S3)cc(OC)c1` (centres undefined), the inhibition was 31.5%.
The result for `c1ccc2c(c1)C(=NC1CCCCC1)NC2=NC1CCCCC1` reads 62.3% (active); that for `O=C1c2cccc3cccc(c23)N1S(=O)(=O)c1ccc(Cl)cc1`, -5.06%.
For the molecule `COc1cc(C2=NC(=Cc3ccc(N4CCOCC4)s3)C(=O)O2)cc(OC)c1OC`, the inhibition is 79.7% (active).
Turning to `Cc1ccnc(Nc2ccc(NCCNC(=O)Nc3cccc(Cl)c3C)nn2)c1`, the inhibition is 36.1%.
In the case of `CN(Cc1nc(-c2cccs2)no1)CC1Cc2ccccc2O1` (centres undefined) it was “inactive”; in that of `N#Cc1c(Cl)cccc1NCC1CN(Cc2ccccc2)CCO1` (centres undefined), 57.3% (active); in that of `Clc1ccc(-n2cccc2CN2CCc3c([nH]c4ccccc34)C2c2ccccn2)nc1` (centres undefined), 37.9%.
As to `S=C(NN=Cc1cccs1)NC1CCCCC1`, the inhibition is 87.5% (active).
Consider `Cc1ccc(NC(=O)CN2CSCC2=O)cc1OCC(F)F`, for which the inhibition was 81.5% (active).
For `Cn1ncc2c(N3CCN(CC(=O)Nc4ccc(Cl)cc4F)CC3)ncnc21`, the inhibition was 88.8% (active).
Turning to `Cc1ccc(-c2csc(SCC(=O)NC(C)(C#N)C3CC3)n2)cc1` (centres undefined), the inhibition is 0.22%.
`Cc1cc(C)c(S(=O)(=O)Nc2nc(C(F)(F)F)cs2)c(C)c1`: the inhibition was 78.7% (active).
In the case of `Clc1ccccc1-c1nnc(SCc2ccccc2)o1`, the inhibition was 74.3% (active).
In the case of `Cc1cccc(CN2CCN(Cc3ccc(Cl)c(F)c3)CC2=O)c1`, the inhibition was 6.7%.
In the case of `CCc1cc(=O)[nH]c(-n2nc(C)cc2NC(=O)c2cc(Cl)ccc2OC)n1` it was 102% (active); in that of `CCCc1nc2oc3ccccc3c(=O)c2c(=O)n1-c1ccc(C)cc1`, -28%.
In the case of `CC(C)(C)c1nc(CNC(=O)Cc2ccc(Cl)cc2)no1` it was 27.8%; in that of `O=S(=O)(NCc1ncc(-c2ccccc2)o1)N1CCCCCC1`, 58.4% (active); in that of `COc1ccccc1CN(Cc1cccc(C(F)(F)F)c1)Cc1nc(C(=O)O)co1`, 9.16%.
In the case of `OCCC#Cc1ccc(CN2CCCC(CO)(Cc3ccccc3)C2)cc1` (centres undefined) it was 69.2% (active); in that of `Cc1oc(-c2ccccc2)nc1C(=O)NCC1CCCCC1`, 16.3%.
Take `C=CCN=c1scc(-c2ccco2)n1N=Cc1cc(OC)ccc1O`: the inhibition was 16%.
In the case of `COC(=O)c1cccc(S(=O)(=O)N(C)Cc2ccc(C)cc2C)c1` it was 82.9% (active); in that of `Cc1cccc(CNC(=O)c2ccc(-c3ccc(Oc4ccccc4)cc3)s2)c1`, 82.4% (active).
`COC(=O)NNC(=S)NC(=O)C12CC3CC(CC(C3)C1)C2`: the inhibition is 97.8% (active).
On to `Cc1ccc(-c2ccc(=O)n(Cc3ccccc3)n2)cc1`, for which the inhibition was 24%.
Regarding `CNC(=O)COc1ccc(/C=C/c2ccccc2)cc1`, the inhibition was 51.1% (active).
In the case of `COc1c(Cl)cc(C(=O)NCC(c2cccc(F)c2)N(C)C)cc1Cl` (centres undefined), the inhibition was -3.98%.
The result for `O=C(Nc1cccc2cnccc12)OCC(F)(F)F` reads 72.3% (active); that for `Cc1[nH]c2ccccc2c1N=Nc1cccc2ccccc12`, -9.25%.
As for `CC(C)Oc1cccc(C(=O)C2CCCN(C(=O)/C=C/c3cccs3)C2)c1` (centres undefined), the inhibition is -2.95%.
As to `CCOC(=O)c1c(C)[nH]c(C(=O)CSc2ncn[nH]2)c1C`, the inhibition is -1.94%.
In the case of `CCOc1ccc2ccccc2c1C(=O)Nc1cc(C)nn1-c1nc(CC)cc(=O)[nH]1` it was 101% (active).
Take `CCCSc1ncccc1C(=O)Nc1ccc(-c2ccccc2)cc1`: the inhibition was 89.9% (active).
In the case of `N#Cc1ccccc1Cn1nnc(-c2ccccc2)n1` it was -34.2%.
Turning to `Cc1cc(C=NNC(N)=S)c(C)n1CC(F)(F)F`, the inhibition is 4.28%.
`CN(C1CCCCC1)S(=O)(=O)NC1COc2ccccc21` (centres undefined): the inhibition is 37.8%.
As for `Fc1ccccc1-c1nnn(Cc2ccc3c(c2)OCO3)n1`, the inhibition was 48.7%.
The result for `Cc1cccc(Nc2nnc(-c3ccncc3)o2)c1` reads -7.46%; that for `O=C(Cc1cc(-c2ccc(F)cc2F)on1)NCCCc1ccccc1`, 54% (active).
In the case of `O=C(CCC1CCCC1)N1CCc2ccc(O)cc2CC1`, the inhibition was 92.6% (active).
The result for `CCCc1cccc(C)c1O` reads 42.4%; that for `CS(=O)(=O)c1ccc(CCNc2ccc(Cl)c(C#N)n2)cc1`, 24.5%; that for `NC(=S)COc1ccc(F)cc1`, 77.8% (active).
The result for `COc1ccc(CCCc2n[nH]c(=S)o2)cc1` reads 99.7% (active); that for `CCCCCCCCCCCCCCCCCCN(C)C`, 98.2% (active).
On to `COc1ccc2c(=O)c(Oc3ccc(Cl)cc3)coc2c1`, for which the inhibition was 0.4%.
In the case of `Cc1sc(NN=Cc2cccc(O)c2)nc1-c1ccccc1` it was 94.2% (active); in that of `CCOC(=O)C1=C(C)N(c2ccc3c(c2)OCCO3)C(=S)NC1c1cccc(F)c1` (centres undefined), 1.48%.
In the case of `CCOC(=O)c1ccc(NC(=O)CN2CCOC(C)C2)cc1` (centres undefined) it was 92% (active).
The result for `Cn1ccc(C(=O)Nc2ccccc2N2CCc3sccc3C2)cc1=O` reads 63.6% (active); that for `COc1ccc(C23CC4CC(CC(C(=O)O)(C4)C2)C3)c(F)c1`, 21.2%; that for `Cc1c(-c2cccc(NC(=O)Nc3ccccc3)c2)nc2ncccn12`, 18.8%.
In the case of `c1ccc(-c2nnc(NC3CCCCC3)s2)cc1`, the inhibition was 28.9%.
In the case of `COc1ccc(C(=O)C=Cc2ccc(Br)cc2F)c(OC)c1` it was -5.68%; in that of `Cc1ccc(-c2cnc(C(O)c3cc(C)cc(C)c3)[nH]2)cc1` (centres undefined), 61.7% (active); in that of `CCOc1cccc(OCCCOc2ccccc2C(C)=O)c1`, 92.5% (active).
The result for `Cc1ccc(C)c(S(=O)(=O)Nc2ccc(Cl)cc2F)c1` reads 0.55%; that for `O=S(=O)(NCCC1=CCCCC1)c1cccc2nonc12`, -1.1%.
Consider `CC(C)(C)OC(=O)Nc1cc2ccccc2cc1C(=O)O`, for which the inhibition is 79.6% (active).
Consider `COc1cc(N/N=C(/C)c2cccc(C(F)(F)F)c2)nc(SC)n1`, for which the inhibition was 41.1%.
The result for `CC(C)c1cc(=O)[nH]c(-n2nc(-c3cccs3)cc2NC(=O)c2ccc(Br)o2)n1` reads 99.9% (active); that for `COc1ccc2c(c1OC)C(=O)OC2Nc1ccc(I)cc1` (centres undefined), 72.8% (active).
Regarding `Cn1c(=O)c2c(ncn2CCOC(=O)c2cc(=O)[nH]c3ccccc23)n(C)c1=O`, the inhibition was -7.86%.
The result for `COc1ccccc1-c1c(C)nn2c(NC(C)c3ccccc3)cc(C)nc12` (centres undefined) reads 5.58%; that for `C=C(C)NC(=S)Nc1nccs1`, 7.83%.
In the case of `CC(C)Cc1noc(CCCNC(=O)Nc2cccc(Cl)c2)n1` it was 55.1% (active); in that of `O=C(Nc1ccc(SCc2cccnc2)cc1)C1=COCCO1`, 61% (active); in that of `Cc1ccc(-n2cc(-c3ccccc3)c3c(NCCCO)ncnc32)cc1`, 24.3%.
In the case of `Cc1ccc(C(O)c2ncc(-c3ccc(C(F)(F)F)cc3)[nH]2)cc1F` (centres undefined) it was 61.8% (active); in that of `C=CCOc1ccccc1CN(C(=O)CCl)c1ccc2c(c1)OCCO2`, 37.2%.
On to `CCOc1ccccc1CSc1nc2ccsc2c(=O)n1C`, for which the inhibition is 102% (active).
In the case of `CCc1c(C)nc(-n2nc(C)cc2NC(=O)Cc2ccc(OC)c(OC)c2)[nH]c1=O` it was 101% (active); in that of `Cc1nccn1CC(O)Cn1c2ccc(Cl)cc2c2cc(Cl)ccc21` (centres undefined), 66.4% (active).
Turning to `Cc1cc(NC(=O)c2ccc(F)c(F)c2)n(-c2nc3c(c(=O)[nH]2)CCC3)n1`, the inhibition was -20.9%.
In the case of `CC(C)Oc1ncc(C(=O)N2CCc3ccc(O)cc3C2)cc1Cl` it was 33.5%.
The result for `Fc1cccc(-c2nc3c(NCc4ccccc4)nccc3[nH]2)c1` reads 58.3% (active); that for `Cc1ccccc1OCC(=O)N1CCN(c2ncnc3c2nnn3-c2cccc(F)c2)CC1`, 67.9% (active); that for `CC(C)(C)c1ccc2c(c1)CC(CNC(=O)/C=C/c1ccccc1)O2` (centres undefined), 27.2%.
For `CCCc1nnc(SCc2ccc(OCCC(C)C)cc2)n1N`, the inhibition is 37.1%.
As to `CC(C)n1c(=O)[nH]c2ccccc21`, the inhibition is 19.6%.
In the case of `Clc1ccc(-c2noc(CSc3ccc(Br)cc3)n2)cc1` it was 66.5% (active); in that of `Fc1cc(NCc2ccccc2)nc(NCc2ccccc2)n1`, 13.7%; in that of `O=c1cc(CNc2cccc(F)c2)nc2sc3c(n12)CCCC3`, 30.1%.
In the case of `CC(C)(C)n1nc(C2CC2)cc1C(=O)NCC1Cc2ccccc2O1` (centres undefined) it was -7.17%; in that of `CC(C)Oc1cccc(CN2CCN(c3ccnc(N(C)C)n3)CC2)c1`, 91% (active); in that of `CC(C)(C)CC(C)(C)NC(=O)c1ccc(C#N)cc1`, -11.6%.
The result for `CCCCOC(=O)c1ccc(N/C=C(\C#N)c2nc(C3CC3)cs2)cc1` reads 79.1% (active).
Consider `Cc1cccc(-c2nc3c(NCc4cccc(N(C)C)c4)nccc3[nH]2)c1`, for which the inhibition is 76.8% (active).
For `Cn1c(=NC(=O)c2ccc3ccccc3n2)sc2ccccc21`, the inhibition is 45.5%.
The result for `CCCCCCC(=O)NN=Cc1ccc([N+](=O)[O-])cc1` reads 77.5% (active); that for `O=C(NN=Cc1ccc(F)cc1)c1cc(C23CC4CC(CC(C4)C2)C3)[nH]n1`, 10.7%; that for `O=C1NC(=S)SC1=Cc1ccc(F)c(F)c1`, 88.5% (active).
In the case of `CCOC(=O)CCc1c(C)c2ccc(OCc3ccc(C(=O)OC)cc3)c(C)c2oc1=O` it was 36.8%.
